Screening results: PubChem BioAssay, National Center for Advancing Translational Sciences (NCATS)
TGFb inhibitor: qHTS for Inhibitors of TGF-b | HepG2 CAGA-GFP TGF-b/SMAD3 reporter, GFP fluorescence, 18 h; TGF-beta stimulated, 500 pg/mL final | Potency, µM (top dose mostly 46.1 µM), most hits filed as inhibitors | 1.2% of 410,000 active; note: nearly all actives have a fitted effect of over 65% in size
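Inhibition of TGF-beta-driven CAGA-GFP reporter expression in HEPG2 cells is measured by cellular GFP fluorescence after 18 h stimulation with 500 pg/mL recombinant TGF-beta in 1% FBS medium at 37 degrees C.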
TDP1 cell CPT: qHTS for Inhibitors of human tyrosyl-DNA phosphodiesterase 1 (TDP1): qHTS in cells in presence of CPT | AID 686979, 2013 | Potency, µM (series often up to 46.2 µM), most hits filed as inhibitors | chicken DT40 Tdp1-/-;hTDP1 cells + 20 nM CPT, ATP luminescence, 48 h | 12% of 420,000 active; note: nearly all actives have a fitted effect of over 55% in size
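Chicken DT40 Tdp1-/- cells stably complemented with human TDP1 were seeded at 400 cells/well in medium containing 20 nM camptothecin, exposed to pin-transferred compounds, and grown at 37 °C for at least 48 hr. Viability was read as ATP luminescence.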
TDP1 inh: qHTS Assay for Inhibitors of Tyrosyl-DNA Phosphodiesterase (TDP1); Tyrosyl-DNA phosphodiesterase 1 (Homo sapiens), Q9NUW8; recombinant TDP1, AlphaScreen DNA substrate cleavage; Potency, µM (titrated, usually from 130 µM), most hits filed as inhibitors; 0.28% of 350,000 active; AID 485290, 2010; note: nearly all actives have a fitted effect of over 40% in size
Target sequence (Q9NUW8 whole entry, looked up): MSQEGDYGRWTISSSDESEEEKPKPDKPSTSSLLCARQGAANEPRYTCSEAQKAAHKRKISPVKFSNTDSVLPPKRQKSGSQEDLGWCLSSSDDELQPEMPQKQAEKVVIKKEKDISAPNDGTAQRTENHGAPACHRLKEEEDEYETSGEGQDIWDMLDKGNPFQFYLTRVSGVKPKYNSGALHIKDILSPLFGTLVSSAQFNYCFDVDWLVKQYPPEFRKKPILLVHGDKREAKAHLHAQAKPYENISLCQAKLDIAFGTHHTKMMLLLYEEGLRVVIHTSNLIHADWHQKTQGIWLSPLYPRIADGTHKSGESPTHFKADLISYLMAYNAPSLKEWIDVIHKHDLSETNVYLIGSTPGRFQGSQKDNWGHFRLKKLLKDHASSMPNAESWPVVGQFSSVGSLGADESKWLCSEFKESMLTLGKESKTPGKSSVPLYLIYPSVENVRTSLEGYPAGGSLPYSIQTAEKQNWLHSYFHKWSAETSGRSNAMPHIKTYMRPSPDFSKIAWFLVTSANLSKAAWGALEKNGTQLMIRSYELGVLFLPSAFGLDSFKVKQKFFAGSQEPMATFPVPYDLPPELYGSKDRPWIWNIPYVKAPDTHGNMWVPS
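Here, a 5' biotin and 3' phosphotyrosine-FITC DNA oligonucleotide reports Tdp1 activity: intact substrate bridges AlphaScreen beads, while cleavage leaves a 3' phosphate and drops signal. All incubations at room temperature.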
HepG2 tox: qHTS for Inhibitors of TGF-b: Cytotox Counterscreen | HepG2 CAGA-GFP viability, ATP luminescence, 18 h | Potency, µM (titrated, usually from 46.1 µM), actives largely listed as cytotoxic | 0.76% of 410,000 active
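HepG2 CAGA-GFP cells (1000/well, DMEM with 1% FBS) received compound, then TGF-beta at 500 pg/mL final, and were incubated 18 hours at 37 degrees C. Viability was read by CellTiter-Glo luminescence. Media-only wells were set as complete cell-killing and DMSO as no toxicity.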
DT40 TDP1 no CPT: qHTS for Inhibitors of human tyrosyl-DNA phosphodiesterase 1 (TDP1): qHTS in cells in absence of CPT | AID 686978, 2013 | Potency, µM (highest dose often 46.2 µM), most hits filed as inhibitors | DT40 Tdp1-/- hTDP1 cells, no CPT, ATP luminescence, 48 h | 15% of 420,000 active; note: nearly all actives have a fitted effect of over 55% in size
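DT40 Tdp1-/-;hTDP1 cells, no CPT (DMSO vehicle only), 400 cells/well; compounds pin-transferred; ≥48 hr, 37 °C; CellTiter-Glo 30 min RT dark, luminescence read.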
IL-1B inflam inh: qHTS for Inhibitors of Inflammasome Signaling: IL-1-beta AlphaLISA Primary Screen | THP-1 LPS/ATP IL-1B secretion, AlphaLISA, 16 h; active compounds read low | activity change, % at 57.5 µM | 4.7% of 360,000 active | AID 743279, 2014; in the data active = activity change below about -50%; inconclusive = mostly about -30% to -49%
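THP-1 cells pretreated 1 hr with compounds (up to 57.5 uM final), then stimulated with LPS (250 ng/mL final) plus ATP (1.25 mM final); secreted IL-1B measured by AlphaLISA after 16 hr, decreased signal indicating inhibition.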
Each line names hits and unclear results; the compound was inactive in the other large screens. Hits are enriched below; roughly 19% of the tested compounds scored in any of these assays. Unless noted, calls come from the whole dose curve; as a rule, active = well fitted curve in the direction sought with a large enough effect; inconclusive = small, poorly fitted or top-dose-only effect, or another doubt; inactive = no such curve, though single readings can be large; an effect the other way counts as inactive or inconclusive.

Oc1c(C(c2ccccc2)N2CCC3(CC2)OCCO3)sc2nc(-c3ccco3)nn12 (centres undefined)	none (no result: IL-1B inflam inh)
CCN(CC(=O)Nc1ccccc1C(F)(F)F)C(=O)CN1C(=O)NC(C)(c2ccc3ccccc3c2)C1=O (centres undefined)	TDP1 cell CPT inconclusive (no result: TDP1 inh)
COc1ccc(NC(=O)C2(C)CCN2Cc2ccc(C(C)C)cc2)cc1OC (centres undefined)	TDP1 cell CPT 18µM, DT40 TDP1 no CPT 23µM (no result: TDP1 inh)
COc1ccc(NC(=O)C2=C(C)Nc3nc(SCc4ccccc4C)nn3C2c2cc(OC)c(O)c(OC)c2)cc1 (centres undefined)	none (no result: IL-1B inflam inh)
CCCNC(=O)C1CC(=O)N(c2ccc(OCc3ccc(Cl)cc3)cc2)C1 (centres undefined)	TDP1 cell CPT inconclusive, DT40 TDP1 no CPT 8.2µM (no result: TDP1 inh)
CSCCC(c1nnnn1-c1c(C)cccc1C)N1CCN(C/C=C/c2ccccc2)CC1 (centres undefined)	TGFb inhibitor inconclusive, TDP1 cell CPT inconclusive, DT40 TDP1 no CPT 18.4µM, IL-1B inflam inh -59.3 (no result: TDP1 inh)
C=CC[C@@H]1C=C[C@H](ON=C(C)C)[C@H](CO)O1	none (no result: TGFb inhibitor, TDP1 cell CPT, HepG2 tox, DT40 TDP1 no CPT, IL-1B inflam inh)
COc1ccc(CC(=O)NCc2nn(-c3ccccc3)nc2C)cc1OC	DT40 TDP1 no CPT inconclusive
O=C(NNS(=O)(=O)c1cccc(Cl)c1)c1cc(-c2ccc(F)cc2)nc2ccccc12	none
CCCN(Cc1cc2cc(OC)ccc2[nH]c1=O)C(=O)c1ccco1	TDP1 cell CPT 29µM, DT40 TDP1 no CPT 16µM (no result: TDP1 inh)
CSc1c(C#N)c(N)nc2sc(C(=O)c3ccccc3)c(N)c12	IL-1B inflam inh -72.8 (no result: TDP1 inh)
CCCCCOc1ccc(NC(=O)Cn2c(-c3cncs3)nc3ccccc32)cc1	TDP1 cell CPT inconclusive, DT40 TDP1 no CPT inconclusive (no result: TGFb inhibitor, IL-1B inflam inh)
Cc1nn(C(=O)COc2ccccc2Br)c(C)c1Sc1ccccc1	none (no result: TDP1 inh, IL-1B inflam inh)
O=C(Nc1ccc(Cl)cc1)c1cccc(N2C(=O)C3C4CCC(C4)C3C2=O)c1 (centres undefined)	TDP1 cell CPT inconclusive, DT40 TDP1 no CPT 14.6µM
CC(NS(=O)(=O)c1ccc2ccccc2c1)c1ccccn1 (centres undefined)	none
O=C(CSc1nnc(-c2cccs2)o1)Oc1ccc(Cl)cc1	none (no result: IL-1B inflam inh)
Cc1nnc(N2CCN(c3ccccc3F)CC2)c2c1nnn2Cc1ccc(F)cc1	TDP1 cell CPT inconclusive, DT40 TDP1 no CPT inconclusive (no result: IL-1B inflam inh)
C/C(=N\NC(=O)c1ccc(CN2CCc3ccccc3C2)cc1)c1ccccc1O	TGFb inhibitor inconclusive, TDP1 cell CPT 12µM, DT40 TDP1 no CPT 8.2µM
CC(C)C[C@H](N)C(=O)N[C@H](C(=O)N[C@H](C(=O)N[C@@H](Cc1ccc(O)cc1)C(=O)N1CCC[C@H]1C(=O)N[C@@H](Cc1c[nH]c2ccccc12)C(=O)N[C@H](C(=O)N[C@@H](CCC(N)=O)C(=O)N[C@@H](CCCN=C(N)N)C(=O)O)[C@@H](C)O)C(C)C)C(C)C	none (no result: TGFb inhibitor, HepG2 tox, IL-1B inflam inh)
CN(C)CCCN(C(=O)c1ccc([N+](=O)[O-])o1)c1nc2cc3c(cc2s1)OCO3	TGFb inhibitor inconclusive, TDP1 cell CPT 18µM, DT40 TDP1 no CPT inconclusive
COc1cc(OC)cc(C(=O)NCC2Cc3cccc(-c4nc(C)cnc4C)c3O2)c1 (centres undefined)	none (no result: TGFb inhibitor, TDP1 inh, HepG2 tox, IL-1B inflam inh)
CC(O)CCC(=O)NCCNC(=O)CCC(C)O (centres undefined)	TDP1 cell CPT 26µM, DT40 TDP1 no CPT inconclusive
CCOc1ccc(C(=O)Nc2ccc(C(=O)OCc3cc(=O)n4nc(CC)sc4n3)cc2)cc1	DT40 TDP1 no CPT inconclusive (no result: IL-1B inflam inh)
Cc1c(NC(=O)Nc2ccc(Cl)c(Cl)c2)sc2nc3n(c(=O)c12)CCC(C)CC3 (centres undefined)	TGFb inhibitor inconclusive, TDP1 cell CPT 5.17µM, DT40 TDP1 no CPT 8.2µM (no result: IL-1B inflam inh)
CCCc1nn2c(=O)cc(COC(=O)c3ccccc3NC(=O)COc3ccccc3)nc2s1	TDP1 cell CPT inconclusive (no result: IL-1B inflam inh)
CCOC(=O)c1cc(C)n(-c2ccc(OC)c(OC)c2)c1C	TDP1 cell CPT inconclusive, DT40 TDP1 no CPT 18.4µM
